PubChem BioAssay (Tox21)
Records with an inconclusive call do not appear. Calls of active or inactive are those of the source. Unless noted, calls follow the shape of the dose curve; as a rule, active = well fitted curve in the direction sought with a large enough effect in the repeat runs; inconclusive = weak or mixed curves; inactive = no such curve, though single readings can be large; an effect the other way counts as inactive or inconclusive.

How the values were obtained:
[1] = qHTS assay to identify small molecule agonists of the estrogen receptor beta (ER-beta) signaling pathway - cell viability counter screen (AID 1259380); also: nearly all actives have a fitted effect of over 30% in size; also: potency is read from the fitted curve at half-maximal effect
Procedure, shortened: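 Luminescence read-out (CellTiter-Glo, 30 min, room temp) taken in the same wells as the beta-lactamase reporter assay; ER-beta-UAS-bla HEK293T cells exposed to DMSO-dissolved compounds for 16 hr at 37C in 2% charcoal-stripped FBS medium.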

[2] = qHTS assay to identify small molecule antagonists of the estrogen receptor beta (ER-beta) signaling pathway - cell viability counter screen (AID 1259382); also: nearly all actives have a fitted effect of over 55% in size; also: potency is read from the fitted curve at half-maximal effect;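 as to activity change, negative = cytotoxicity: HEK293T cells carrying ER-beta-UAS-bla reporter stimulated with estradiol; series mostly up to about 92 µM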
Procedure, shortened: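 Luminescent ATP read-out (CellTiter-Glo, 30 min, RT) taken in the same wells as the bla reporter assay. HEK293T ER-beta-UAS-bla cells in 2% charcoal-stripped FBS were exposed to compounds with 1nM E2 for 16 hr at 37C.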

[3] = qHTS assay to identify small molecule agonists or antagonists of the thyroid stimulating hormone receptor (TSHR) signaling pathway - wild type cell line counter screen (AID 1259384; calls by dose curve)
Procedure, shortened: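 Wild-type Hek293 cells, 800/well, 18 h at 37C, then compound with Ro20-1724 for 30 min RT. cAMP by HTRF (cAMP-d2/anti-cAMP cryptate), 1 h RT, fluorescence read. 15 concentrations, triplicates.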

[4] = molecular target: Thyrotropin receptor (Homo sapiens) (UniProt P16473); assay: qHTS assay to identify small molecule antagonists of the thyroid stimulating hormone receptor (TSHR) signaling pathway (AID 1259385; calls by dose curve; also: nearly all actives have a fitted effect of over 20% in size)
Sequence of Thyrotropin receptor (Homo sapiens) (P16473 whole entry, looked up): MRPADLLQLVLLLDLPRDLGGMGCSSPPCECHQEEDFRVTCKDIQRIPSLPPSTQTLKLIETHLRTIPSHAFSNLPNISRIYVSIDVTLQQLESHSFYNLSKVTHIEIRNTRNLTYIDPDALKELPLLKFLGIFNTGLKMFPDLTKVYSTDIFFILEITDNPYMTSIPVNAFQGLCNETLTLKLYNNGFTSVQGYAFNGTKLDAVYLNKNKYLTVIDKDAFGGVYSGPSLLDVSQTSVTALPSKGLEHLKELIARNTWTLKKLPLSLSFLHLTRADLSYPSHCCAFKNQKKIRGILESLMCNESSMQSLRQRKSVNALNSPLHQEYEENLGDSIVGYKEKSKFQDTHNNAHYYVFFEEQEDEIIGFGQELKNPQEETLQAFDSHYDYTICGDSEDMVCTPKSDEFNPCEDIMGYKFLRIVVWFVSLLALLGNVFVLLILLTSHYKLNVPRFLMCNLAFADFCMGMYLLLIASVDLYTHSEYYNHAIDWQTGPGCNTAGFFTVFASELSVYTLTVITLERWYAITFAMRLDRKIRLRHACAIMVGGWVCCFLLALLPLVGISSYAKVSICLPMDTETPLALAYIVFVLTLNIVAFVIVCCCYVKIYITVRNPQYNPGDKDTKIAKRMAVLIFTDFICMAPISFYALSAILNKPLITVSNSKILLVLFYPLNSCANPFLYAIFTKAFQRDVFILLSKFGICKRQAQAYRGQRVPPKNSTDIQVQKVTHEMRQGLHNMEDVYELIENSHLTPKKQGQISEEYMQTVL
Procedure, shortened: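 TSHR-HEK293 cells (800/well) plated 18 h, then compounds with Ro20-1724 and TSH at 1.5 ng/mL final, 30 min at room temperature. cAMP quantified by HTRF (cAMP-d2/anti-cAMP-cryptate, 1 h); 15 concentrations in triplicate.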

[5] = qHTS assay to identify small molecule agonists of the estrogen receptor alpha (ER-alpha) signaling pathway in the presence of an antagonist - cell viability counter screen (AID 1259386);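 also: series mostly up to about 92 µM; cells exposed to compounds for 22 h at 37 °C before the viability read; nearly all actives have a fitted effect of over 30% in size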
Procedure, shortened: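 Read-out: CellTiter-Fluor fluorescence after 1hr reagent incubation, measured in the same wells as the luciferase readout. VM7Luc4E2 cells were exposed to 15 compound concentrations with 10.0nM ICI-182,780 for 22hr at 37C.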

[6] = molecular target: Progesterone receptor (Homo sapiens) (UniProt P06401); assay: qHTS assay to identify small molecule agonists of the progesterone receptor (PR) signaling pathway (AID 1346784; calls by dose curve; also: nearly all actives have a fitted effect of over 30% in size)
Sequence of Progesterone receptor (Homo sapiens) (P06401 whole entry, looked up): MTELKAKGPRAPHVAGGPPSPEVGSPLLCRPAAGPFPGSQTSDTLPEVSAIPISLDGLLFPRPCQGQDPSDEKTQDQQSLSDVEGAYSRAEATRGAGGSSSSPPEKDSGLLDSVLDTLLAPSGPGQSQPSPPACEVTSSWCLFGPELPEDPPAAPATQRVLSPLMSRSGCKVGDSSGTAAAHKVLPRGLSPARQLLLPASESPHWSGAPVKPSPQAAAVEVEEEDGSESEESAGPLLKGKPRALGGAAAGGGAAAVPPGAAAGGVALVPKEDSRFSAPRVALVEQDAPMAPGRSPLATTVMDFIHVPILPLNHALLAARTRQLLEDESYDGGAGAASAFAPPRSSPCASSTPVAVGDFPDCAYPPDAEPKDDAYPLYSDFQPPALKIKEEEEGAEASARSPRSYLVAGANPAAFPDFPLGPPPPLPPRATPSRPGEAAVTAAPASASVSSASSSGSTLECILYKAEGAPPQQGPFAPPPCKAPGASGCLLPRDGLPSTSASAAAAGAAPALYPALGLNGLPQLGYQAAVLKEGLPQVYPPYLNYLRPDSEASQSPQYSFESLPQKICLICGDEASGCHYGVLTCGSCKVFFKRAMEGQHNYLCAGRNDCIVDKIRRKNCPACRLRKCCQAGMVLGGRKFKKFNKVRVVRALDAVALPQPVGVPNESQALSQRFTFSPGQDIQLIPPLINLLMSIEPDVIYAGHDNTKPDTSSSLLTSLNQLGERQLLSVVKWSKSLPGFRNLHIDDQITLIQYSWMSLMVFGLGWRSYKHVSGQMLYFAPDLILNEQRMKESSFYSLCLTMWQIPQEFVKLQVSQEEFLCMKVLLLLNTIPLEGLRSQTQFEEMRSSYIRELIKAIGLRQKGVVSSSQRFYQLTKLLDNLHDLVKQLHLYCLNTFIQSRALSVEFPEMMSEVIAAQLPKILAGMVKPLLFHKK
Procedure, shortened: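 Beta-lactamase reporter read-out: after 16 hr compound treatment at 37C and a further 2 hr at room temperature with LiveBLAzer B/G FRET substrate, fluorescence was measured in PR-UAS-bla HEK 293T cells grown in 2% charcoal-stripped serum.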

[7] = molecular target: Progesterone receptor (Homo sapiens) (UniProt P06401); assay: qHTS assay to identify small molecule antagonists of the progesterone receptor (PR) signaling pathway (AID 1346795; active = well fitted inhibition curve with a large enough effect in the signal ratio in the repeat runs, not every such curve was filed as active; the % refers to the signal ratio)
Procedure, shortened: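 Read-out is fluorescence from the LiveBLAzer B/G FRET substrate, cleaved by a UAS-controlled beta-lactamase in PR-UAS-bla HEK293T cells after 16 hr exposure to compound plus 1 nM promegestone (final), followed by 2 hr at room temperature.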

[8] = qHTS assay to identify small molecule antagonists of the progesterone receptor (PR) signaling pathway - cell viability counter screen (AID 1346798); also: nearly all actives have a fitted effect of over 50% in size; also: potency is read from the fitted curve at half-maximal effect;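 as to activity change, negative = cytotoxicity: HEK293T PR-UAS-bla cells stimulated with the agonist R5020; series mostly up to about 92 µM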
Procedure, shortened: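 HEK293T PR-UAS-bla, 2% charcoal-stripped FBS; 4 hr pre-plate; cpd + R5020, 16 h 37C; LiveBLAzer read first; then CellTiter-Glo 30 min RT, luminescence.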

[9] = molecular target: Estrogen receptor (Homo sapiens) (UniProt P03372); assay: qHTS assay to identify small molecule agonists of the estrogen receptor alpha (ER-alpha) signaling pathway in the presence of an antagonist (AID 1259383; calls by dose curve; also: top concentration of the series differs between compounds; nearly all actives have a fitted effect of over 15% in size)
Sequence of Estrogen receptor (Homo sapiens) (P03372 whole entry, looked up): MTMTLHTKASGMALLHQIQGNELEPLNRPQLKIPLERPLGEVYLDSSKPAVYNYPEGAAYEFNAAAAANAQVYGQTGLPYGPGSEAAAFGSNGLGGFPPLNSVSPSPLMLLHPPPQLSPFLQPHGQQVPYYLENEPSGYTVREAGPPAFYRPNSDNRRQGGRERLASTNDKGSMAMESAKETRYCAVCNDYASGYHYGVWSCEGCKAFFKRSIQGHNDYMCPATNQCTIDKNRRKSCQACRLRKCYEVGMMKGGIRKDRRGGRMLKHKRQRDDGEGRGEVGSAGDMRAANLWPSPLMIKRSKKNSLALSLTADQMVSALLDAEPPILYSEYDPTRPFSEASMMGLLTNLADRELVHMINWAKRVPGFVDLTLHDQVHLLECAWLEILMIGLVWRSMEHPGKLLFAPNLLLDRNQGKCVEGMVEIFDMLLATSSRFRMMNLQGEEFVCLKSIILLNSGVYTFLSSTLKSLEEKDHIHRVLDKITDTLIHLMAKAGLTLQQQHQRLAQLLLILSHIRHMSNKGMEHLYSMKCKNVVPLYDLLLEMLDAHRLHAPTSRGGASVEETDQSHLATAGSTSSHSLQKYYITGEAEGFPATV
Procedure, shortened: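 Luciferase luminescence (ONE-Glo, 30min at room temperature) measured in VM7Luc4E2 cells after 22hr compound exposure at 15 concentrations, with 10.0nM ICI-182,780 final present; cells express endogenous ER-alpha and carry four EREs upstream of luciferase.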
% is scaled to controls: 0 for no effect and ±100 for the full control effect.

CC1(C)[C@H](C(=O)OCc2cccc(Oc3ccccc3)c2)[C@@H]1C=C(Cl)Cl
inactive: Potency [1] | Potency [2] | Potency [3] | Potency [4] | Potency [5] | outcome [6] | Potency [7] | Potency [8]

CN[C@H]1CC[C@@H](c2ccc(Cl)c(Cl)c2)c2ccc(S(N)(=O)=O)cc21
active: Potency [1] 19.3 µM | Potency [2] 21.7 µM | Potency [8] 48.6 µM
inactive: Potency [9] | Potency [3] | Potency [5]

CC(c1cc(C(C)(C)C)cc(C(C)(C)C)c1O)c1cc(C(C)(C)C)cc(C(C)(C)C)c1O
inactive: Potency [1] | Potency [2] | Potency [3] | Potency [4] | Potency [5] | outcome [6] | Potency [7] | Potency [8]

CN(C[C@@H](CC[N+]12CCC(C3CCCCC3)(CC1)CC2)c1ccc(Cl)c(Cl)c1)C(=O)c1cc(C(F)(F)F)cc(C(F)(F)F)c1
inactive: Potency [9] | Potency [3] | Potency [4]
active: Potency [1] 30.6 µM | Potency [2] 17.2 µM | Potency [8] 27.3 µM

CC(=O)CC(N)=O
inactive: Potency [1] | Potency [2] | Potency [9] | Potency [5] | outcome [6] | Potency [7] | Potency [8]

COc1cc(OC)nc(NC(=O)NS(=O)(=O)Nc2ccccc2C(=O)N(C)C)n1
inactive: Potency [1] | Potency [2] | Potency [9] | Potency [4] | outcome [6] | Potency [7]

Cc1ccc2nc(-c3ccc(N)cc3)sc2c1S(=O)(=O)O
inactive: Potency [1] | Potency [2] | Potency [9] | Potency [3] | Potency [4] | Potency [5] | Potency [8]

CCCCNc1ccc(NCCCC)c2c1C(=O)c1ccccc1C2=O
inactive: activity change, negative = cytotoxicity [1] 6.16% [at 19 µM] | activity change, negative = cytotoxicity [2] 15.6% [at 19 µM] | activation [9] -0.833% [at 19 µM] | activity change, negative = inhibition [4] -5.35% [at 19 µM] | activation [6] 0% [at 19 µM] | activity change, negative = inhibition [7] 12.4% [at 18.9 µM] | activity change, negative = cytotoxicity [8] -7.34% [at 18.9 µM]

c1ccc2c(c1)-c1ccc3ccc4cccc5cc-2c1c3c45
inactive: Potency [1] | Potency [2] | Potency [9] | Potency [8]

C1CCSC1
inactive: Potency [1] | Potency [2] | Potency [9] | Potency [4] | Potency [5] | outcome [6] | Potency [7] | Potency [8]

Cn1c(=O)[nH]c2ncn(C)c2c1=O
inactive: Potency [1] | Potency [2] | Potency [3] | Potency [4] | Potency [5] | outcome [6] | Potency [7] | Potency [8]

Nc1ccc(F)c([N+](=O)[O-])c1
inactive: Potency [1] | Potency [2] | Potency [9] | Potency [3] | Potency [4] | outcome [6] | Potency [7] | Potency [8]

c1ccc2cc3c4ccccc4c4ccccc4c3cc2c1
inactive: Potency [1] | Potency [2] | Potency [3] | Potency [4] | Potency [5] | outcome [6] | Potency [7] | Potency [8]

CCC1(C)C(=O)N(Cl)C(=O)N1Cl (stereo not drawn)
inactive: Potency [1] | Potency [2] | Potency [9] | Potency [4] | outcome [6] | Potency [7] | Potency [8]
